D1 allo mod: allosteric modulators of human D1 dopamine receptor | HEK293 D1, CRE-luciferase, dopamine EC30 potentiation; actives deviate in either direction | B-score at 10 µM | 5.9% of 58,000 active | AID 641;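 active = luminescence count or its row- and column-corrected plate score outside the 99.7% band of the plate's sample wells, on either side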
CYP2C9 act: CYP2C9 (human) activation. P11712. 1.4% of 96,000 active. AID 1024. activation factor at 5 µM. recombinant CYP2C9, luciferin-H conversion, luminescence; active compounds read high; factor 1 = untreated enzyme, 0 = blocked;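 active = activation factor of 2 or more for CYP2C9 at a 5 µM dose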
DAT uptake mod: changed human dopamine transporter uptake under cocaine IC80; Q01959; LLC-PK1 hDAT cells, [14C]-dopamine uptake with cocaine IC80; actives deviate in either direction; B-score at 10 µM; 1.3% of 110,000 active; AID 449768;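 active = Z score or B-score, a plate-position-corrected score, falls beyond the plate's 99.7% confidence bounds, in either direction; inactive = both scores lie inside the 99.7% bounds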
CYP2C19 inhib: human CYP2C19 inhibition. P33261. CYP2C19 Supersomes, luciferin-H EGE luminescence, 30 min. inhibition, % at 5 µM. 21% of 96,000 active;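 active = CYP2C19 inhibition above a set limit at 5 µM in the primary screen, cut at about 50% in these data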
CYP2C19 activ: activators of human cytochrome P450 2C19; P33261; recombinant CYP2C19, luciferin-H EGE luminescence; active compounds read high; 0 = fully inhibited enzyme, 1 = untreated enzyme; activation factor at 5 µM; 96,000 tested, under 10 active; AID 1025;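 active = activation factor of at least 2 at 5 µM in the primary screen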
CYP2C9 inhib: human CYP2C9 inhibition; inhibition, % at 5 µM; CYP2C9 Supersomes, luciferin-H conversion, luminescence; 20% of 96,000 active; P11712;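 active = blocking of liver enzyme CYP2C9 beyond about 50% at 5 µM, limit read from the data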
A number is an active result; n = inactive; x = no result given. Hits are enriched below; roughly 28% of the tested compounds scored in any of these assays.

SMILES	D1 allo mod	CYP2C9 act	DAT uptake mod	CYP2C19 inhib	CYP2C19 activ	CYP2C9 inhib
NC1=NC2(CCC(c3ccccc3)CC2)n2c(nc3ccccc32)N1 (stereo not given)	n	n	x	n	n	n
Cc1ccc(Nc2nc(N)nc(CN3CCN(Cc4ccc5c(c4)OCO5)CC3)n2)cc1Cl	n	n	n	60	n	74
Cc1cccc(N2CCN(C(=O)CCCOc3ccccc3)CC2)c1C	n	n	n	75	n	81
CC(=O)N1[C@H](Cc2ccccc2)C=C[C@]1(C)C(=O)NCc1ccccn1	x	x	n	x	x	x
Cc1nc(SCC(=O)NCC2CCCO2)c2oc3ccccc3c2n1 (stereo not given)	n	n	n	52	n	n
CCO[C@H]1OC(C(=O)O)=C[C@@H](c2ccc3c(c2)OCO3)[C@@H]1CCCO	x	x	n	x	x	x
Cc1cccc2cc(C#N)c(NCCCn3ccnc3)nc12	n	n	n	98	n	98
Cc1noc(C)c1CSc1nc2ccccc2c(=O)n1-c1ccc(F)cc1F	x	n	x	n	n	94
CC1CCN(c2ncnc3c2cnn3-c2ccccc2)CC1	-3	n	n	n	n	n
CCOC(=O)c1ccc(CC(=O)c2ccc(O)cc2O)o1	x	n	n	n	n	n
Clc1ccc(C2[C@H]3CN(Cc4cccnc4)[C@H](c4ccccc4)C34CC2(c2cccnc2)C4)cn1 (stereo not given in full)	x	x	n	x	x	x
C=CCNc1nc(NC(C)(C)CO)nc(OC)n1	x	x	n	x	x	x
COc1cc(C(=O)N2CCN(S(=O)(=O)c3ccc(C)cc3)CC2)ccc1OCc1c(C)noc1C	n	n	n	70.1	n	55.5
CCOC(=O)C1CCN(c2ncnc3c2cnn3-c2ccccc2)CC1	n	n	n	n	n	n
CN1CCN(CCCNC(=O)c2cc3c(-c4ccc(Cl)cc4)nn(C)c3s2)CC1	-2	n	n	n	n	n
CC(C)(C)NC(=O)C1CCN(C(=O)c2ccc(Br)cc2)CC1	n	n	n	n	n	n
COC(=O)c1ccccc1NC(=O)CCNC(=O)Cn1cnc2ccccc2c1=O	n	n	n	n	n	n
c1cc(Nc2ncnc3sccc23)cc(-c2nnc3n2CCCCC3)c1	n	n	n	n	n	n
CCCCC(=O)NN(C)c1nc(-c2ccccc2)nnc1C(F)(F)F	x	n	n	78	n	n
O=C(CCn1c(=S)[nH]c2ccccc2c1=O)N1CCN(c2ccccn2)CC1	n	x	x	x	x	x
Fc1ccccc1Cn1nnc(-c2ccc3c(c2)OCO3)n1	x	n	n	76	n	58
O=C(NCCSc1c[nH]c2ccccc12)c1ccc2c(c1)OCO2	x	x	n	x	x	x
Cc1ccccc1OCCn1cc(/C(N)=N/O)c2ccccc21	x	n	n	67.4	n	n
C=CCOC(=O)N1CCN(c2cccc(C(F)(F)F)c2)CC1	n	n	n	96	n	80
Cc1ccc(C)c(N(CC(=O)NC2CCCCC2)C(=O)CCC(=O)Nc2ccccn2)c1	n	n	x	66	n	80
SMILES	D1 allo mod	CYP2C9 act	DAT uptake mod	CYP2C19 inhib	CYP2C19 activ	CYP2C9 inhib
Cc1cc(C)c(NC(=O)CC(C)(C)C)c(Cl)c1	x	n	n	n	n	n
O=C(CSc1nnc(Cc2ccccc2)o1)NC1CC2CCC1C2 (stereo not given)	n	n	n	52	n	n
Cc1nc(CC(=O)c2ccc(O)cc2O)cs1	x	n	n	n	n	n
Cc1ccc(C(=O)Cn2cnc3ccccc3c2=O)cc1	x	x	n	x	x	x
CC(=O)c1ccc(OCCCN2CCCCC2)cc1	x	n	n	66	n	69
COc1cc(C2CC(=O)N3CN(Cc4ccco4)CSC3=C2C#N)ccc1OCc1ccccc1 (stereo not given)	n	n	n	n	n	83
CCOC(=O)C1=C(c2ccccc2)NC(SCC)=C(C#N)C1c1cccnc1 (stereo not given)	x	n	n	n	n	70
Cc1sc2ncnc(SCC#N)c2c1C	n	n	n	n	n	n
CCC(=O)Nc1cccc(NC(=O)CN2CCN(c3ccccc3OC)CC2)c1	n	n	n	n	n	n
CCN1C(=O)N(C)[C@@H](c2ccccc2)C(C(=O)OC)=C1C	x	x	n	x	x	x
O=c1[nH]c(Cc2ccccc2)nc2scc(-c3ccccc3)c12	x	n	n	n	n	n
Cc1ccc(OCC(O)Cn2c(NCCc3ccccc3)nc3c2c(=O)[nH]c(=O)n3C)cc1 (stereo not given)	x	n	n	51.3	n	n
C=CCONC(=O)c1cc(OCC(F)(F)F)ccc1OCC(F)(F)F	x	n	n	n	n	87.3
N#Cc1ncc(C(F)(F)F)cc1Sc1ccc(N)cc1	x	n	n	96	n	81
Cc1cc(NC(=O)COc2ncnc3sc(C)c(C)c23)no1	n	n	n	n	n	n
Cc1noc(C)c1S(=O)(=O)N1CCN(C(c2ccccc2)c2ccc(Cl)cc2)CC1 (stereo not given)	n	n	n	75	n	77
COc1cc(OC)cc(C(=O)NCCNC(=O)c2ccco2)c1	x	x	n	x	x	x
Cn1c(SCC2CCCO2)nnc1-c1ccncc1 (stereo not given)	n	n	n	66	n	n
O=C(CSc1ccc2nnc(-c3ccc(Cl)cc3)n2n1)N1CCc2ccccc21	x	n	x	n	n	85
CCOc1ccc2nc(Nc3nc(CSc4nnnn4-c4ccccc4)cc(=O)[nH]3)nc(C)c2c1	x	n	n	53	n	51
COC(=O)C(NC(=O)Nc1ccccc1OC)C(C)C (stereo not given)	x	n	n	59.1	n	n
FC(F)(F)c1nc(N2CCCC2)ncc1-c1nnnn1-c1ccc(Cl)cc1	x	n	n	90	n	n
O=C(Nc1ccc(N2CCCCC2)c(C(=O)O)c1)c1ccco1	n	n	n	n	n	n
CCOC(=O)N1CCC(N2C(=O)c3ccccc3C2Nc2cc(C(=O)OC)cc(C(=O)OC)c2)CC1 (stereo not given)	n	n	n	73	n	66
CCOC(=O)[C@@H]1[C@H]2COc3ccc(Br)cc3[C@@H]2N2C(=O)N(c3cccc(F)c3)C(=O)[C@]12C	x	x	n	x	x	x

Bioassay records as filed in PubChem BioAssay.
